In PubChem BioAssay AID1159580 (chemical genetic matrix, 2015):
Hit rate of the full screen: of about 5,500 compounds, about 2,000 (36%) were called active. Not shown: some 18% with an inconclusive outcome. Rule as the data show it: active = normalized growth mostly below about 0.91 (no sharp cut-off); inconclusive = no clear call, values can overlap the other calls; inactive = mostly above about 0.92. The list shows a part of the results.

Assay: chemical genetic growth profiling, strain panel (AID 1159580);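 also: tested at 20 µM; growth read once vehicle control cultures reached saturation at 30 °C; 1 = growth at the plate median or of vehicle wells; lower values mean less growth of the strain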
Details: growth OD

Measured: normalized growth

CC1CCc2cc(F)cc3c(=O)c(C(=O)O)cn1c23 (configuration not stated)
inactive: S. cerevisiae deletion strains, locus YJR075W, strain HOC1, stronger effect = lower value 0.967 | S. cerevisiae deletion strains, locus YKL009W, strain mrt4, stronger effect = lower value 0.957 | S. cerevisiae deletion strains, locus YKL068W, stronger effect = lower value 0.985 | S. cerevisiae deletion strains, locus YKL085W, strain MDH1 (second series), stronger effect = lower value 0.974 | S. cerevisiae deletion strains, locus YKL085W, strain MDH1, stronger effect = lower value 0.974 | S. cerevisiae deletion strains, locus YKL160W, strain elf1, stronger effect = lower value 0.971 | S. cerevisiae deletion strains, locus YKL190W, strain CNB1, stronger effect = lower value 0.991 | S. cerevisiae deletion strains, locus YKR001C, strain vps1, stronger effect = lower value 0.998 | S. cerevisiae deletion strains, locus YKR026C, strain gcn3, stronger effect = lower value 0.989 | S. cerevisiae deletion strains, locus YKR091W, strain srl3, stronger effect = lower value 0.994 | S. cerevisiae deletion strains, locus YLL001W, strain dnm1, stronger effect = lower value 0.966 | S. cerevisiae deletion strains, locus YLL026W, stronger effect = lower value 0.995 | S. cerevisiae deletion strains, locus YLL041C, strain sdh2, stronger effect = lower value 0.989 | S. cerevisiae deletion strains, locus YLR027C, strain aat2, stronger effect = lower value 0.988 | S. cerevisiae deletion strains, locus YLR039C, strain RIC1, stronger effect = lower value 0.892 | S. cerevisiae deletion strains, locus YLR058C, strain SHM2, stronger effect = lower value 0.983 | S. cerevisiae deletion strains, locus YLR102C, strain apc9, stronger effect = lower value 0.982 | S. cerevisiae deletion strains, locus YLR113W, strain HOG1, stronger effect = lower value 0.955 | S. cerevisiae deletion strains, locus YLR221C, strain rsa3, stronger effect = lower value 0.973 | S. cerevisiae deletion strains, locus YLR258W, strain gsy2, stronger effect = lower value 0.982 | S. cerevisiae deletion strains, locus YLR262C, strain YPT6 (second series), stronger effect = lower value 0.952 | S. cerevisiae deletion strains, locus YLR262C, strain YPT6, stronger effect = lower value 0.867 | S. cerevisiae deletion strains, locus YLR268W, strain sec22, stronger effect = lower value 0.894 | S. cerevisiae deletion strains, locus YLR320W, strain mms22, stronger effect = lower value 0.972 | S. cerevisiae deletion strains, locus YLR330W, strain CHS5, stronger effect = lower value 1.01 | S. cerevisiae deletion strains, locus YLR342W, strain FKS1 (second series), stronger effect = lower value 0.978 | S. cerevisiae deletion strains, locus YLR342W, strain FKS1, stronger effect = lower value 0.978 | S. cerevisiae deletion strains, locus YLR357W, strain rsc2, stronger effect = lower value 0.923 | S. cerevisiae deletion strains, locus YLR370C, strain arc18, stronger effect = lower value 0.991 | S. cerevisiae deletion strains, locus YLR371W, strain rom2, stronger effect = lower value 0.965 | S. cerevisiae deletion strains, locus YLR384C, strain iki3, stronger effect = lower value 0.985 | S. cerevisiae deletion strains, locus YLR418C, strain cdc73, stronger effect = lower value 0.96 | S. cerevisiae deletion strains, locus YML016C, strain PPZ1, stronger effect = lower value 0.986 | S. cerevisiae deletion strains, locus YML032C, strain rad52, stronger effect = lower value 0.95 | S. cerevisiae deletion strains, locus YML120C, strain ndi1, stronger effect = lower value 0.975 | S. cerevisiae deletion strains, locus YML124C, strain tub3, stronger effect = lower value 0.994 | S. cerevisiae deletion strains, locus YMR058W, strain fet3, stronger effect = lower value 0.998 | S. cerevisiae deletion strains, locus YMR078C, strain ctf18, stronger effect = lower value 0.961 | S. cerevisiae deletion strains, locus YMR125W, strain sto1, stronger effect = lower value 0.978 | S. cerevisiae deletion strains, locus YMR129W, stronger effect = lower value 0.992 | S. cerevisiae deletion strains, locus YMR205C, strain PFK2, stronger effect = lower value 0.968 | S. cerevisiae deletion strains, locus YMR223W, strain ubp8, stronger effect = lower value 0.992 | S. cerevisiae deletion strains, locus YMR231W, strain pep5, stronger effect = lower value 0.991 | S. cerevisiae deletion strains, locus YMR263W, strain SAP30, stronger effect = lower value 0.964 | S. cerevisiae deletion strains, locus YMR307W, strain GAS1, stronger effect = lower value 1.02 | S. cerevisiae deletion strains, locus YNL067W, strain RPL9B, stronger effect = lower value 0.962 | S. cerevisiae deletion strains, locus YNL071W, strain lat1, stronger effect = lower value 0.998 | S. cerevisiae deletion strains, locus YNL128W, strain TEP1, stronger effect = lower value 0.976 | S. cerevisiae deletion strains, locus YNL153C, strain GIM3, stronger effect = lower value 0.972 | S. cerevisiae deletion strains, locus YNL183C, strain NPR1, stronger effect = lower value 0.904 | S. cerevisiae deletion strains, locus YNL209W, strain ssb2, stronger effect = lower value 0.996 | S. cerevisiae deletion strains, locus YNL233W, strain BNI4, stronger effect = lower value 0.968 | S. cerevisiae deletion strains, locus YNL248C, strain rpa49, stronger effect = lower value 0.971 | S. cerevisiae deletion strains, locus YNL250W, strain rad50, stronger effect = lower value 0.973 | S. cerevisiae deletion strains, locus YNL271C, strain bni1, stronger effect = lower value 0.962 | S. cerevisiae deletion strains, locus YNL298W, strain CLA4, stronger effect = lower value 0.957 | S. cerevisiae deletion strains, locus YNL307C, strain MCK1, stronger effect = lower value 0.983 | S. cerevisiae deletion strains, locus YNL322C, strain KRE1 (second series), stronger effect = lower value 0.995 | S. cerevisiae deletion strains, locus YNL322C, strain KRE1, stronger effect = lower value 0.986 | S. cerevisiae deletion strains, locus YNR049C, strain mso1, stronger effect = lower value 0.987 | S. cerevisiae deletion strains, locus YNR052C, strain pop2, stronger effect = lower value 0.96 | S. cerevisiae deletion strains, locus YOL006C, strain TOP1, stronger effect = lower value 0.947 | S. cerevisiae deletion strains, locus YOL012C, strain htz1 0.784 | S. cerevisiae deletion strains, locus YOL147C, strain pex11, stronger effect = lower value 0.973 | S. cerevisiae deletion strains, locus YOR001W, strain rrp6, stronger effect = lower value 0.968 | S. cerevisiae deletion strains, locus YOR061W, strain CKA2, stronger effect = lower value 0.984 | S. cerevisiae deletion strains, locus YOR069W, strain VPS5, stronger effect = lower value 0.977 | S. cerevisiae deletion strains, locus YOR070C, strain gyp1, stronger effect = lower value 0.99 | S. cerevisiae deletion strains, locus YOR080W, strain dia2, stronger effect = lower value 0.992 | S. cerevisiae deletion strains, locus YOR083W, strain WHI5, stronger effect = lower value 0.969 | S. cerevisiae deletion strains, locus YOR106W, strain vam3, stronger effect = lower value 0.947 | S. cerevisiae deletion strains, locus YOR136W, strain idh2, stronger effect = lower value 0.98 | S. cerevisiae deletion strains, locus YOR144C, strain elg1, stronger effect = lower value 0.975 | S. cerevisiae deletion strains, locus YOR184W, strain ser1, stronger effect = lower value 0.959 | S. cerevisiae deletion strains, locus YOR231W, strain MKK1, stronger effect = lower value 0.982 | S. cerevisiae deletion strains, locus YOR265W, strain rbl2, stronger effect = lower value 0.982 | S. cerevisiae deletion strains, locus YOR270C, strain vph1, stronger effect = lower value 0.959 | S. cerevisiae deletion strains, locus YOR290C, strain snf2, stronger effect = lower value 0.955 | S. cerevisiae deletion strains, locus YOR316C, strain cot1, stronger effect = lower value 0.97 | S. cerevisiae deletion strains, locus YPL051W, strain arl3, stronger effect = lower value 0.984 | S. cerevisiae deletion strains, locus YPL055C, strain LGE1, stronger effect = lower value 0.985 | S. cerevisiae deletion strains, locus YPL078C, strain atp4, stronger effect = lower value 0.976 | S. cerevisiae deletion strains, locus YPL106C, strain sse1, stronger effect = lower value 0.963 | S. cerevisiae deletion strains, locus YPL240C, strain hsp82, stronger effect = lower value 0.974 | S. cerevisiae deletion strains, locus YPL241C, strain CIN2, stronger effect = lower value 0.997 | S. cerevisiae deletion strains, locus YPL256C, strain CLN2, stronger effect = lower value 0.974 | S. cerevisiae deletion strains, locus YPR119W, strain clb2, stronger effect = lower value 0.973 | S. cerevisiae deletion strains, locus YPR141C, strain kar3, stronger effect = lower value 0.961 | S. cerevisiae deletion strains, locus YPR163C, strain tif3, stronger effect = lower value 0.974 | S. cerevisiae deletion strains, locus YPR167C, strain met16, stronger effect = lower value 0.97 | S. cerevisiae deletion strains, strain wtn01, stronger effect = lower value 0.95 | S. cerevisiae strains, strain wild type, stronger effect = lower value 0.987
